NPR1 activator = GC-A (human) enzyme activation | HEK293 GC-A cells, cGMP TR-FRET, EC30 ANP; 0% at EC30 ANP, 100% saturating ANP | activation, % at 10 µM | hit rate 0.14% among 370,000 | AID 1671463 | P16066; in the data active means activation above about 40%
PG9 binder = binds the HIV-1 gp120 antibody PG9 | TR-FRET gp120-PG9 antibody binding | hit rate 0.43% among 360,000 | inhibition, % at 6.7 µM; in the data active means inhibition above about 8.5%
NR1D1 modulator = modulates human Rev-erb alpha binding to DNA. hit rate 0.79% among 370,000. Rev-erbα–FITC-DNA binding, fluorescence polarization, 90 min. activity, % at 10 µM. AID 1259318;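 active means activity above about 14%, limit read from the data; passing the limit was not always enough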;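 further: 0% = DMSO wells with 35 nM protein and 100% = DMSO wells with 750 nM protein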
Target sequence (P20393 whole entry, looked up): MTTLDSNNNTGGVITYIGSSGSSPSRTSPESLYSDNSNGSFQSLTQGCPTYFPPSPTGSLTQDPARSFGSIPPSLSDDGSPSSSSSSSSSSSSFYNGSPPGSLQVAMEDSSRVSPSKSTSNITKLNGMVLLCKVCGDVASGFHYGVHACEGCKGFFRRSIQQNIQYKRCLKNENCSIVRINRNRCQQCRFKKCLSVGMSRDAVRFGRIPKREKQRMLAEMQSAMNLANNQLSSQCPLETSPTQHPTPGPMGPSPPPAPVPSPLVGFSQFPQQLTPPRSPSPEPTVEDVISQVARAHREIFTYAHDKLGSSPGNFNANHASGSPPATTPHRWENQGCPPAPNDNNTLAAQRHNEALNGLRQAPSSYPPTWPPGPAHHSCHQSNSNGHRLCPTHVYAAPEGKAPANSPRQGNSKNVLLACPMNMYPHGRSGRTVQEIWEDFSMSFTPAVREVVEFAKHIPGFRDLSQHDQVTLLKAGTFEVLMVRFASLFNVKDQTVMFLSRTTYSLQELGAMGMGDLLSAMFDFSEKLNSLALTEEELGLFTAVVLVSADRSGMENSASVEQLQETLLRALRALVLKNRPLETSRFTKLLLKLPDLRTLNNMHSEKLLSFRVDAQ
V-ATPase pHluor = yeast V-ATPase proton transport regulation by pHLuorin; S. cerevisiae, pHLuorin cytosolic pH fluorescence; response, % at 10 µM; hit rate 0.37% among 350,000; in the data active means response mostly above about 7.3%, no sharp cut-off; inactive means mostly below about 5.4%; further: actives read high
GC-B act = GC-B (human) receptor activation | HEK293-GC-B cells, CNP EC30, cGMP TR-FRET; 0% at EC30 CNP, 100% saturating CNP | hit rate 0.11% among 370,000 | AID 1920062 | activation, % at 10 µM | P20594;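 active means activation at 10 µM reaching about 35% in either raw or pattern-adjusted values, limit read from the data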
PG9 binder conf = PG9 antibody binding, confirmed | shares compounds with PG9 binder | TR-FRET PG9 antibody binding, biochemical | inhibition, % at 6.7 µM | hit rate 90% among 1,500 | AID 651571; in the data active means inhibition above about 9%
PGV04 Ab binding = counter-screen for PG9 binders: binding control antibody PGV04; shares compounds with PG9 binder; TR-FRET PGV04 antibody-gp120 binding, biochemical; inhibition, % at 6.7 µM; hit rate 95% among 1,500; AID 651604; in the data active means inhibition above about 9.5%
PG9 bind DR = PG9 antibody binding, dose response. 95 tested, under 10 active. TR-FRET PG9 antibody-gp120 binding inhibition. IC50, µM. shares compounds with PG9 binder; in the data active means IC50 below about 10 µM
PGV04 DR counter = PGV04 binding, dose response counter-screen; shares compounds with PG9 binder; AID 651937; IC50, µM; hit rate 20% among 95; TR-FRET binding to control antibody PGV04
PG126 binding DR = counter-screen for PG9 binders: binding to control antibody PG126; shares compounds with PG9 binder; TR-FRET binding to antibody PG126, counterscreen; IC50, µM; hit rate 20% among 95; AID 651939
Rev-erbA confirm = Rev-erb alpha (human) modulation, hit confirmation. hit rate 61% among 3,000. activation, % at 25 µM. AID 1259319. Rev-erb alpha FITC-DNA binding, fluorescence polarization, 90 min. shares compounds with NR1D1 modulator;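 active means activation at or above a set limit, or at least 3 SD above the negative control mean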;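 further: 0% = 35 nM protein with DMSO and 100% = 750 nM protein high control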
RORg DNA counter = RORgamma DNA-binding activity, dose-response counter-screen; shares compounds with NR1D1 modulator; purified RORgamma protein-FITC-DNA binding, fluorescence polarization; IC50, µM; hit rate 8% among 910;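 active means Compounds whose fitted half-maximal concentration for disrupting protein-DNA binding is below 10 micromolar; the record names Rev-erb in its text, so the target is in doubt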
Starred values were filed as active, the others as inactive; i = inactive; x = not tested or not shown; ! = not active in a repeat. Rows were chosen to be rich in hits. Some 1.6% of all compounds tested hit in one or more screens of this group. Unless noted, no stated cut-off is given here; in the data, active means IC50 below about 9 µM; inactive means the rest.

SMILES | NPR1 activator | PG9 binder | NR1D1 modulator | V-ATPase pHluor | GC-B act | PG9 binder conf | PGV04 Ab binding | Rev-erbA confirm | others
COC(=O)C[C@H]1CC[C@H]2[C@H](COc3ccc(NC(=O)C4CCOCC4)cc3C(=O)N2C)O1 | 3 | x | -4 | x | 6 | x | x | x
O=S1(=O)c2c(NCc3ccco3)cccc2Oc2ccccc2CN1Cc1cn(Cc2cccc(F)c2)nn1 | 0 | x | 0 | x | 1 | x | x | x
COc1ccc(C(=O)CN2C(=O)c3ccccc3C2=O)cc1 | 6 | -1 | 2 | -1 | 5 | x | x | x
COCCNc1nc2c(S(=O)(=O)c3cc(C)ccc3C)nnn2c2ccccc12 | 7 | 46* | 45* | -1 | 0 | 29* | 55* | 19*
C[C@@H](NC(=O)c1ncn2c1c(=O)[nH]c1ccc(Br)cc12)c1ccccc1 | 20 | 18* | 132* | -1 | 40* | 46* | 54* | 23*
CCOc1ccc(NC(=O)COc2ccc(C(=O)NCc3cccnc3)cc2OC)cc1 | 2 | -2 | -5 | 5 | -2 | x | x | x
CN(Cc1ccccc1)S(=O)(=O)c1cccc(C(=O)OCc2ccccc2)c1 | -3 | x | -7 | x | 2 | x | x | x
Cc1ccccc1CN1CCCCC(NC(=O)c2ccccc2F)C1=O (stereo unspecified) | 1 | x | -2 | x | -2 | x | x | x
COCCNS(=O)(=O)c1ccccc1 | 1 | 1 | 4 | -1 | 2 | x | x | x
COc1ccccc1CNC(=O)COC(=O)c1cccnc1SCC(=O)NCc1ccccc1OC | 1 | 19* | 47* | -2 | -4 | 29* | 43* | 31* | RORg DNA counter=>40
CC(=O)Nc1ccc(NC(=O)C(C)OC(=O)/C(C#N)=C/c2ccc(N(C)C)cc2)cc1 (stereo unspecified) | -2 | 17* | 18* | -17 | 2 | 20* | 37* | 14*
NS(=O)(=O)c1ccc2nc(NC(=O)c3ccc4c(c3)OCCO4)sc2c1 | 14 | 37* | 33* | 3 | 0 | 33* | 46* | 12
COc1ccccc1NC(=O)c1sc2ncn(Cc3cccc4ccccc34)c(=O)c2c1C | 1 | 13* | 117* | -3 | -2 | 11* | 24* | 49* | RORg DNA counter=i
COc1cc(/C=C/C(=O)OCC(=O)NCCc2ccccc2)cc(OC)c1OC | -2 | 0 | -1 | -3 | 0 | x | x | x
COc1ccc(S[C@]2(C(=O)N3CCN(C(C)=O)CC3)CC(=O)N(C(=O)Nc3ccc(C)c(Cl)c3)[C@@H]2c2ccc(OC)cc2)cc1 | 4 | x | -4 | x | 8 | x | x | x
COC(=O)c1cn(-c2ccc3c(c2)[C@]2(CC(=O)N(C)C2c2ccccc2)C(=O)N3CC(C)C)nn1 (stereo partly specified) | -2 | x | -1 | x | -4 | x | x | x
COc1ccc(CCn2c(S)nc3ccccc3c2=O)cc1 | -1 | 24* | 37* | 3 | -7 | 42* | 50* | 8
O=C(CN1CCCCC1)Nc1c2c(nc3ccccc13)N(c1ccccc1)CC2 | 6 | 48* | 109* | 0 | 1 | 72* | 79* | 75* | RORg DNA counter=>40
CC(C)C(=O)N1CC[C@H]2[C@H](CCCN2Cc2ccc(F)cc2)C1 | 0 | x | -2 | x | 9 | x | x | x
COc1ccc2cc(OCC(=O)NNC(=O)Nc3ccc(F)cc3)ccc2c1 | 1 | 23* | 42* | -3 | -6 | 34* | 45* | 35* | RORg DNA counter=3.1*
Clc1ccc([C@H]2OC[C@@]3(CNC4CCCCC4)CS[C@H](c4ccc(Cl)cc4)N23)cc1 | -22 | x | 8 | x | -4 | x | x | x
CCOC(=O)c1nn(-c2cccc(OC)c2)c2nc(CC)c(C#N)c(=O)n12 | 3 | 28* | 37* | 2 | -6 | 21* | 25* | 16
COc1ccc(CCNc2nc3ccccc3n3cnnc23)cc1OC | 8 | 0 | -2 | -4 | 14 | x | x | x
CCC1(C)Cc2ccccc2-c2nc(SC)[nH]c(=O)c21 (stereo unspecified) | -6 | 13* | 1 | 1 | 0 | 9.4* | 9 | x | PG9 bind DR=>67;PGV04 DR counter=>67;PG126 binding DR=>67
NS(=O)(=O)c1ccc(CCNC(=O)CCCCCn2c(=S)[nH]c3ccc(Br)cc3c2=O)cc1 | 5 | 30* | 41* | 1 | -3 | 28* | 26* | 16 | PG9 bind DR=i;PGV04 DR counter=i;PG126 binding DR=i
SMILES | NPR1 activator | PG9 binder | NR1D1 modulator | V-ATPase pHluor | GC-B act | PG9 binder conf | PGV04 Ab binding | Rev-erbA confirm | others
CCCC1CCC2(CC1)CCC2OC(=S)Nc1ccccc1 (stereo unspecified) | 1 | x | 5 | x | 4 | x | x | x
Cc1cc(C)cc(OCc2nc3ncc(Br)cc3[nH]2)c1 | 23 | 34* | 62* | 3 | -6 | 47* | 63* | 38* | RORg DNA counter=>40
CC1CCCCC1NC(=O)Cn1c(CN2CCCCC2)nc2ccccc2c1=O (stereo unspecified) | -4 | -1 | -4 | -5 | -2 | x | x | x
C=CCOC(=O)c1sc(NC(=O)c2ccc(OC)cc2)nc1C | -4 | 18* | 39* | 1 | -7 | 22* | 39* | 25*
CC(C)CN1C(=O)[C@@]2(CC(=O)N(C)C2c2ccccc2)c2cc(-n3cc(CCc4ccccc4)nn3)ccc21 (stereo partly specified) | -5 | x | -2 | x | -8 | x | x | x
Cc1ccccc1Cn1cc(CN2[C@H](CC(C)C)COc3cc(Br)ccc3S2(=O)=O)nn1 | -2 | x | 5 | x | 4 | x | x | x
N#CCC[C@H]1CC[C@]2(CCCN(C(=O)C3CCCCC3)C2)O1 | 3 | x | 2 | x | -6 | x | x | x
O=C(COC(=O)c1cccnc1SCC(=O)NCc1ccccc1)NCc1ccccc1 | -1 | 32* | 53* | 0 | 3 | 37* | 53* | 52* | RORg DNA counter=>40
CCCC(=O)Nc1sc(C)c(-c2ccc(OC)cc2)c1C#N | 0 | 9.1* | 24* | -1 | -3 | 19* | 23* | 28*
CC1CN(S(=O)(=O)c2ccc(C(=O)Nc3nc(-c4cc5ccccc5o4)cs3)cc2)CC(C)O1 (stereo unspecified) | 2 | 63* | 64* | -8 | -1 | 71* | 79* | 12
COc1ccc(S(=O)(=O)N2CCN(c3ccccc3)CC2)cc1OC | -6 | 2 | -5 | -1 | -2 | x | x | x
Cc1nc(SCC(=O)Nc2ccc3c(c2)OCCO3)c2oc3ccccc3c2n1 | 5 | 33* | 294* | 0 | 6 | 38* | 24* | 302* | PG9 bind DR=i;PGV04 DR counter=i;PG126 binding DR=i
CSc1ncccc1C(=O)OCC(=O)NCCc1ccccc1 | 0 | -1 | -3 | -2 | 1 | x | x | x

High-throughput results as filed in PubChem.
